Screening results (PubChem BioAssay)
Shown are actives, neighbours in structure and some others; about 7.9% of the full set was active somewhere.
MCF10A rereplic: A quantitative high throughput screen for small molecules that induce DNA re-replication in MCF 10a normal breast cells; MCF 10A DNA re-replication, Hoechst nuclear intensity, 48 h; 350,000 compounds, 2.9% hits; Potency, µM (series often up to 46.1 µM), most hits filed as activators; also: nearly all actives have a fitted effect of over 50% in size
KB-3-1 cytotox: qHTS assay for MDR1-selective chemotherapeutics: Primary screen using the parental adenocarcinoma cell KB-3-1. Potency, µM (top dose mostly 46.1 µM), usual class: cytotoxic. 400,000 compounds, 1.4% hits. AID 1347075, 2019. KB-3-1 viability, CellTiter-Glo ATP luminescence, 72 h; also: nearly all actives have a fitted effect of over 60% in size
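Here the drug-naive KB-3-1 line serves as comparator for MDR sub-line selectivity; cells received compound titrations, 72 h at 37 °C, then CellTiter-Glo readout.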
HT1080NT lethal: qHTS for induction of synthetic lethality in tumor cells producing 2HG: qHTS for the HT-1080-NT fibrosarcoma cell line; HT-1080-NT fibrosarcoma viability, CellTiter-Glo ATP luminescence, 48 h; Potency, µM (top dose mostly 46.1 µM), hits mostly cytotoxic; AID 686970, 2013; 360,000 compounds, 1.6% hits;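 also: NT is the 2HG producing partner of a matched IDH1 knockdown line; nearly all actives have a fitted effect of over 55% in size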
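Viability of the 2HG-overproducing fibrosarcoma line after 48 hours of compound exposure at 37 degrees C was determined by luminescence with CellTiter-Glo, and concentration-effect curves were then fitted and categorized.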
SW480 rereplic: A quantitative high throughput screen for small molecules that induce DNA re-replication in SW480 colon adenocarcinoma cells | SW480 DNA re-replication, Hoechst DNA content imaging, 48 h | Potency, µM (highest dose often 46.1 µM), hits mostly activators | 340,000 compounds, 1.8% hits | AID 624297, 2012; also: nearly all actives have a fitted effect of over 55% in size
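Readout is total intensity of Hoechst-stained nuclei, excited at 405 nm and collected at 500-530 nm. Compound treatment lasted 48 hr at 37 C in 5% CO2 before staining.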
HT1080 IDH1KD tx: qHTS for induction of synthetic lethality in tumor cells producing 2HG: qHTS for the HT-1080-IDH1KD cell line | HT-1080 IDH1 knockdown viability, ATP luminescence, 48 h | Potency, µM (doses to about 46.1 µM), usual class: cytotoxic | 360,000 compounds, 2% hits | AID 686971, 2013
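Using the IDH1-knockdown HT-1080 line run in the same batch and compound series as the NT line, viability after 48 h at 37 °C was determined by CellTiter-Glo luminescence and expressed as % activity.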
KB-V1 MDR tox: qHTS assay for MDR1-selective chemotherapeutics: Primary screen using the drug-selected MDR subline cells KB-V1. KB-V1 MDR cells viability, CellTiter-Glo, 72 h. Potency, µM (doses to about 46.1 µM), actives largely listed as cytotoxic. 400,000 compounds, 3.4% hits. AID 1347076, 2019; also: nearly all actives have a fitted effect of over 60% in size
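Following 72 h at 37 degrees C with compound, KB-V1 cell viability was read by CellTiter-Glo luminescence, medium being phenol-red-free DMEM plus 10% FBS; concentration-response parameters came from normalized, curve-fitted qHTS data.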
Each line names hits and unclear results; the compound was inactive in the other large screens; ! = not active in a repeat. Calls follow the shape of the dose curve; as a rule, active = well fitted curve in the direction sought with a large enough effect; inconclusive = small, poorly fitted or top-dose-only effect, or another doubt; inactive = no such curve, though single readings can be large; an effect the other way counts as inactive or inconclusive.

N#CCCN1CCC(NC(=O)OCc2ccccc2)CCC1=O (centres undefined)	KB-V1 MDR tox inconclusive
Cc1csc(Sc2ccc(S(=O)(=O)N3CCCC3)cn2)n1	KB-V1 MDR tox inconclusive
c1ccc(-c2nc(C3CCCCC3)no2)cc1	none
CCCN(CCC)CCNC(=O)CCC(=O)Nc1ccc2nc(N3CCOCC3)cc(C)c2c1	none
CCN(CC)c1ccc(/C=N/NC(=O)C(O)(c2ccccc2)c2ccccc2)o1	MCF10A rereplic 7.3µM, SW480 rereplic inconclusive (no result: KB-3-1 cytotox, HT1080NT lethal, HT1080 IDH1KD tx, KB-V1 MDR tox)
CCn1c(=NC(=O)c2ccco2)sc2cccc(F)c21	KB-3-1 cytotox inconclusive
Nc1ccccc1C#CC(=O)c1ccccc1	MCF10A rereplic 8.2µM, KB-3-1 cytotox inconclusive, HT1080NT lethal inconclusive, SW480 rereplic inconclusive, HT1080 IDH1KD tx inconclusive
CCN(CC(=O)Nc1cccc(S(=O)(=O)N2CCOCC2)c1)Cc1ccccc1	KB-V1 MDR tox inconclusive
CN(C)CCNc1nc2sc3c(c2c(=O)n1CCc1ccccc1)CCCCC3	MCF10A rereplic inconclusive, SW480 rereplic 18µM, HT1080 IDH1KD tx inconclusive, KB-V1 MDR tox 21µM
Cc1ccc(C(=O)C[n+]2ccc(Cc3ccccc3)cc2)cc1	KB-3-1 cytotox 4.6µM
CCC(C)c1ccc(NC(=S)NCc2cccnc2)cc1 (centres undefined)	KB-3-1 cytotox inconclusive, KB-V1 MDR tox 18µM
COc1c(O)cc(O)c2c(=O)cc(-c3ccccc3)oc12	MCF10A rereplic 16µM, KB-V1 MDR tox inconclusive
O=C1CC2(CCN(C(=O)c3ccccc3Cl)CC2)Oc2ccccc21	none
CCCc1cc(NCCCN(C)C)n2c(nc3ccccc32)c1C#N	MCF10A rereplic inconclusive, SW480 rereplic inconclusive
CCOC(=O)c1cccc(NC(=O)c2ccc3c(c2)OCO3)c1	KB-3-1 cytotox inconclusive, KB-V1 MDR tox inconclusive
CCn1c2ccccc2c2cc(NS(=O)(=O)c3ccc(C)cc3)ccc21	MCF10A rereplic 18.4µM, KB-3-1 cytotox inconclusive, HT1080NT lethal inconclusive, SW480 rereplic inconclusive, HT1080 IDH1KD tx inconclusive, KB-V1 MDR tox inconclusive
COCCCn1c(=O)/c(=C\c2ccccc2OC(C)C)s/c1=C(/C#N)C(=O)Nc1ccc(C(=O)O)cc1	MCF10A rereplic 26µM, SW480 rereplic inconclusive
Cc1nnc(NC(=O)c2nc(S(=O)(=O)Cc3ccccc3C)ncc2Cl)s1	MCF10A rereplic 2.6µM, KB-3-1 cytotox inconclusive, HT1080NT lethal 18µM, SW480 rereplic inconclusive, HT1080 IDH1KD tx inconclusive, KB-V1 MDR tox inconclusive
COc1cccc(Oc2c(C)oc3c(CN4CCOCC4)c(O)ccc3c2=O)c1	none
CCc1ccc(NC(=O)CSc2nnc(-c3ccccn3)n2C)cc1	none
C=CCOc1ccc(/C=C2\SC(=Nc3cccnc3)NC2=O)cc1	none
CCN(CC)C(=O)c1cccc(-c2csc(C(O)c3ccccc3)n2)c1 (centres undefined)	HT1080 IDH1KD tx inconclusive (no result: MCF10A rereplic, SW480 rereplic)
Cc1cc(C)c(CN2CCN(CCCn3cnc(C(=O)Nc4ccc(C)c(C)c4)n3)CC2)c(C)c1	MCF10A rereplic inconclusive, HT1080NT lethal inconclusive, SW480 rereplic 7.31µM, HT1080 IDH1KD tx inconclusive
COc1ccc(Cn2c(N)c(C#N)c3nc4ccccc4nc32)cc1OC	MCF10A rereplic inconclusive, SW480 rereplic 10µM
Cc1ccc(NS(=O)(=O)c2ccc(-c3cnc(C4CC4)o3)cc2)cc1N(C)C	none (no result: MCF10A rereplic, HT1080NT lethal, SW480 rereplic, HT1080 IDH1KD tx)
O=C(COC(=O)c1c2c(nc3ccccc13)/C(=C\c1ccco1)CC2)NC1CCCC1	MCF10A rereplic inconclusive, SW480 rereplic 6.51µM (no result: KB-3-1 cytotox, KB-V1 MDR tox)
C/C(=N\NC(=O)CNC(=O)c1cccs1)c1ccc(Cl)c(Cl)c1	MCF10A rereplic inconclusive, HT1080NT lethal inconclusive, SW480 rereplic 3.66µM, HT1080 IDH1KD tx inconclusive
c1ccc(-c2cn3nc(-c4ccccc4)c(-c4ccccc4)nc3n2)cc1	MCF10A rereplic 7.31µM, SW480 rereplic 9.2µM, KB-V1 MDR tox 13µM
CCC1CCCCN1CCCNC(=O)c1ccc2nc(N3CCC(C)CC3)sc2c1 (centres undefined)	KB-3-1 cytotox inconclusive, HT1080NT lethal inconclusive, SW480 rereplic 18.4µM, HT1080 IDH1KD tx inconclusive
Nc1nc(N)c2cc(S(=O)(=O)c3cccc(C(F)(F)F)c3)ccc2n1	KB-3-1 cytotox inconclusive, HT1080NT lethal 13µM, HT1080 IDH1KD tx 10.3µM, KB-V1 MDR tox inconclusive (no result: MCF10A rereplic, SW480 rereplic)
CCc1c(C)sc(NC(=O)c2noc(C)c2[N+](=O)[O-])c1C#N	MCF10A rereplic inconclusive
CCN(CC)C(=O)NC1CCCCCCC1	none
CC(C)(C)n1[nH]c2c3c(ccc2c1=O)C(=O)c1ccccc1C3=O	KB-3-1 cytotox inconclusive, HT1080NT lethal inconclusive, SW480 rereplic 12µM, HT1080 IDH1KD tx inconclusive, KB-V1 MDR tox inconclusive
CCCCNC(=O)c1cnc2sc(N3CCCCC3)nn2c1=O	none (no result: MCF10A rereplic, HT1080NT lethal, SW480 rereplic, HT1080 IDH1KD tx)
COc1ccc(C(=O)C[n+]2cccc3cc(OC)ccc32)cc1	KB-3-1 cytotox 16µM
O=C(c1nn(Cc2ccccc2)c(=O)c2ccccc12)N1CCN(c2ccccn2)CC1	MCF10A rereplic inconclusive, KB-V1 MDR tox 2.3µM
Cc1cccc(C2c3[nH]c4ccccc4c3CCN2C(=O)c2ccc(=O)[nH]c2)n1 (centres undefined)	SW480 rereplic inconclusive
COc1ccc(-n2c(CCc3ccccc3)nnc2SCC(=O)NCc2ccccc2)cc1	none
Cc1cccc(NC(=S)NC2CC3CCCC(C2)N3Cc2cccs2)c1C (centres undefined)	HT1080NT lethal 11µM, HT1080 IDH1KD tx inconclusive
Oc1ccccc1/C=N/Nc1ccccc1	MCF10A rereplic inconclusive, HT1080NT lethal inconclusive, HT1080 IDH1KD tx 9.2µM
Cc1cccc(N2CCN(CCCNC(=O)c3ccc(NC(=O)C4=CSCCO4)cc3)CC2C)c1 (centres undefined)	MCF10A rereplic inconclusive, HT1080NT lethal inconclusive, SW480 rereplic inconclusive, HT1080 IDH1KD tx 21µM
O=C1CC(c2ccccc2)Cc2nc(NC3CC3)ncc21 (centres undefined)	none
